We go through 29 molecules from the supplement of paper PMC13380429.

Experiment [1] concerns Vero E6 infected with SARS-CoV-2. Description: morphology score (similarity to uninfected cells); higher = more like uninfected cells. The note with it: 24 h.
The test system is the same in experiment [2]. Description: SARS-CoV-2 infection rate relative to infected DMSO; higher = more infection, active = 60 or less. The note with it: 24 h.

In experiment [1], `N#CC1(c2ccc(NC(=O)c3cccnc3NCc3ccncc3)cc2)CCCC1` [apatinib] (10 µM) had a morphology score of 0.31. Besides, the SARS-CoV-2 infection rate in experiment [2] is 107% (inactive).
For `NC(=O)N/N=C/c1ccc([N+](=O)[O-])o1` [nitrofurazone] (10 µM), in that order: 0.187 and 105% (inactive).
`Cc1c(O)cccc1C(=O)N[C@@H](CSc1ccccc1)[C@H](O)CN1C[C@H]2CCCC[C@H]2C[C@H]1C(=O)NC(C)(C)C` [nelfinavir] (10 µM) displayed a morphology score in experiment [1] of 0.722. Further, in experiment [2], the SARS-CoV-2 infection rate was 47.5% (active).
As to `C[C@@H](CN1CC(=O)NC(=O)C1)N1CC(=O)NC(=O)C1` [dexrazoxane] (10 µM), the morphology score in experiment [1] amounted to 0.0659. The SARS-CoV-2 infection rate in experiment [2] was 97% (inactive).
In experiment [1], `CCNC(=O)/C=C/c1cccc(Br)c1` [cinromide] (10 µM) registered a morphology score of 0.135. In addition, the SARS-CoV-2 infection rate in experiment [2] was 96% (inactive).
For the molecule `CCOC(=O)[C@]12CC1/C(=N\O)c1ccccc1O2` (stereo partly drawn) (10 µM), the morphology score in experiment [1] came to 0.224. Besides, the SARS-CoV-2 infection rate in experiment [2] is 90.5% (inactive).
For `CCNC(=O)Nc1ccc(-c2nc3c(c(N4CCOC[C@@H]4C)n2)CCN(C2COC2)C3)cc1` (0.833333 µM), in experiment [1], the morphology score turned out to be 0.13. In addition, the SARS-CoV-2 infection rate in experiment [2] was 103% (inactive).
In turn, `CC(C)C[C@@H](C(=O)N[C@H](C(=O)OC1CCCC1)c1ccccc1)[C@H](O)C(=O)NO` [tosedostat] (10 µM) had a morphology score in experiment [1] of 0.243. The SARS-CoV-2 infection rate in experiment [2] was 97% (inactive).
On to `CCOC(=O)[C@H](C)C[C@@H](Cc1ccc(-c2ccccc2)cc1)NC(=O)CCC(=O)O` [sacubitril] (10 µM), for which the morphology score in experiment [1] was found to be 0.156. Also, the SARS-CoV-2 infection rate in experiment [2] is 102% (inactive).
Molecule `O=C(Nc1ccc(CN2CCOCC2)cc1)c1ccc(-c2cccc(Cl)c2)o1` (10 µM) had a morphology score in experiment [1] of 0.194. Further, the SARS-CoV-2 infection rate in experiment [2] was 110% (inactive).
For the molecule `CO[C@H]1[C@H](O)[C@@H](O)[C@@H](O)[C@H](O)[C@@H]1O` [pinitol] (10 µM), the morphology score in experiment [1] is -0.0343. The SARS-CoV-2 infection rate in experiment [2] was 114% (inactive).
Turning to `Clc1ccc(C2=CCC[C@H]3CC[C@@H]2N3)cn1` (10 µM), the morphology score in experiment [1] is -0.0924. In experiment [2], the SARS-CoV-2 infection rate is 110% (inactive).
Regarding `CCCCCCCC/C=C/CCCCCCCC(=O)OC[C@H]1O[C@@H](n2ccc(N)nc2=O)C(F)(F)[C@@H]1O` [gemcitabine-elaidate] (0.833333 µM), the morphology score in experiment [1] was 0.0895. In addition, in experiment [2], the SARS-CoV-2 infection rate was 112% (inactive).
For `NC(=S)N/N=C/c1ncccc1N` [triapine] (0.833333 µM), in that order: 0.051 and 106% (inactive).
Turning to `CCCCCOC(=O)Nc1nc(=O)n([C@@H]2O[C@H](C)[C@@H](O)[C@H]2O)cc1F` [capecitabine] (10 µM), the morphology score in experiment [1] is -0.208. The SARS-CoV-2 infection rate in experiment [2] is 114% (inactive).
For `NC(=O)NC(=O)Cc1ccccc1` [phenacemide] (10 µM), the morphology score in experiment [1] was 0.0778. Besides, in experiment [2], the SARS-CoV-2 infection rate was 114% (inactive).
Regarding `COC(=O)Nc1nc2cc(SC(C)C)ccc2[nH]1` [methiazole] (0.833333 µM), the morphology score in experiment [1] is -0.254. The SARS-CoV-2 infection rate in experiment [2] was 120% (inactive).
Take `CCCCCCCCCCCCCCCCCCCCCCCCC(=O)O` [pentacosanoic-acid] (10 µM): in experiment [1], the morphology score was 0.211. Also, the SARS-CoV-2 infection rate in experiment [2] was 96% (inactive).
For `O=C(NOCC1CC1)c1ccc(F)c(F)c1Nc1ccc(I)cc1Cl` (10 µM), in that order: 0.0812 and 100% (inactive).
In experiment [1], `Cc1cccc(Nc2ccncc2S(=O)(=O)NC(=O)NC(C)C)c1` [torasemide] (10 µM) showed a morphology score of 0.215. The SARS-CoV-2 infection rate in experiment [2] is 102% (inactive).
`S=C(NCCc1ccccn1)Nc1ccc(Br)cn1` [trovirdine] (10 µM) gave a morphology score in experiment [1] of 0.00939. Moreover, in experiment [2], the SARS-CoV-2 infection rate was 110% (inactive).
`Cc1c(N2C(=O)[C@@H]3[C@H](O)CCN3C2=O)ccc(C#N)c1Cl` (10 µM) displayed a morphology score in experiment [1] of 0.189. The SARS-CoV-2 infection rate in experiment [2] was 91.5% (inactive).
Turning to `O=c1[nH]c2ccc(Cl)cc2c(N[C@@H]2CN3CCC2CC3)c1-c1nc2ccccc2[nH]1` (10 µM), the morphology score in experiment [1] was -0.162. Further, the SARS-CoV-2 infection rate in experiment [2] is 110% (inactive).
Turning to `CCN(CC)CCOc1ccc(C(O)(Cc2ccc(Cl)cc2)c2ccc(C)cc2)cc1` (stereo not drawn) [Triparanol] (0.833333 µM), in experiment [1], the morphology score amounted to 0.0848. For the same molecule, the SARS-CoV-2 infection rate in experiment [2] is 77.5% (inactive).
For the molecule `COc1cc([S+](C)[O-])ccc1-c1nc2cccnc2[nH]1` (stereo not drawn) [sulmazole] (10 µM), the morphology score in experiment [1] amounted to 0.165. Also, the SARS-CoV-2 infection rate in experiment [2] was 98.5% (inactive).
For the molecule `Cc1sc2c(c1C)C(c1ccc(Cl)cc1)=N[C@@H](CC(N)=O)c1nnc(C)n1-2` (0.833333 µM), the morphology score in experiment [1] is -0.0333. The SARS-CoV-2 infection rate in experiment [2] was 104% (inactive).
As for `CCC[S+]([O-])c1ccc2[nH]c(NC(=O)OC)nc2c1` (stereo not drawn) [albendazole-oxide] (10 µM), the morphology score in experiment [1] was determined as 0.034. Also, in experiment [2], the SARS-CoV-2 infection rate was 110% (inactive).
For `COc1ccc(C(=O)c2c(C)n(CCN3CCOCC3)c3cc(I)ccc23)cc1` (10 µM), the morphology score in experiment [1] came to 0.116. Moreover, the SARS-CoV-2 infection rate in experiment [2] was 102% (inactive).
On to `CCOC(=O)C1=C[C@@H](OC(CC)CC)[C@H](NC(C)=O)[C@@H](N)C1` [oseltamivir-phosphate] (10 µM), for which the morphology score in experiment [1] is 0.239. Besides, the SARS-CoV-2 infection rate in experiment [2] was 85.5% (inactive).
